Assay results from PubChem BioAssay (NCI).
Where “and” joins values, the source holds several entries; their conditions need not be identical. Equal values may be shown once. The panel holds about 79,000 compounds, 15% with a hit somewhere; the sample as a whole holds those more often. Some structures have more than one record in an assay (separate samples or runs), and their calls can disagree. Calls of active or inactive are those of the source. Rule as the data show it: active = growth inhibition above about 70%; inactive = the rest.

How the values were obtained:
[1] = NCI Yeast Anticancer Drug Screen. Data for the rad52 strain (AID 147);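 also: 0% = growth of vehicle-treated control cultures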; settings: S. cerevisiae rad52 mutant growth inhibition, stronger effect = higher value
How it was run: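 Measured: yeast growth inhibition. System: strain with a defined DNA damage repair alteration. Reference: vehicle-treated control cultures.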

[2] = NCI Yeast Anticancer Drug Screen. Data for the wt1 strain (AID 149);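 also: 0% = growth of vehicle-treated wt1 cultures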; settings: S. cerevisiae wt1 strain (SPY 50644) growth inhibition, stronger effect = higher value
How it was run: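 wt1 strain grown with compound or vehicle; inhibition taken from the growth difference.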

[3] = NCI Yeast Anticancer Drug Screen. Data for the rad50EPP+ strain (AID 151);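 also: 0% = growth of vehicle-treated control cultures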; settings: S. cerevisiae rad50 mutant strain, stronger effect = higher value
How it was run: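 One strain with a rad50 alteration (rad50EPP+) was compound-treated, its growth then compared to that of vehicle controls.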

[4] = NCI Yeast Anticancer Drug Screen. Data for the mgt1 strain (AID 153); settings: S. cerevisiae mgt1 mutant growth inhibition, stronger effect = higher value
How it was run: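 After exposure of the mgt1 yeast mutant to compound, growth was measured and reported as inhibition compared with vehicle controls.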

[5] = NCI Yeast Anticancer Drug Screen. Data for the rad50 strain (AID 155);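 also: 0% = growth of vehicle-only cultures of the same strain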; settings: S. cerevisiae rad50 strain growth inhibition, stronger effect = higher value
How it was run: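 DNA repair mutant yeast, compound exposure, growth read-out; inhibition is taken relative to vehicle.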

[6] = NCI Yeast Anticancer Drug Screen. Data for the mec2-1 strain (AID 157); settings: S. cerevisiae mec2-1 strain, stronger effect = higher value
How it was run: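 Test agents were screened against the mec2-1 yeast strain, with defined DNA repair or cell cycle alteration. Growth was scored as inhibition against vehicle-only controls.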

[7] = NCI Yeast Anticancer Drug Screen. Data for the rad14 strain (AID 159);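 also: 0% = growth of vehicle-treated control cultures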; settings: S. cerevisiae rad14 strain growth inhibition, stronger effect = higher value
How it was run: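 DNA repair-defective yeast, compound-exposed; % growth inhibition derived by comparison with vehicle-treated controls.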

[8] = NCI Yeast Anticancer Drug Screen. Data for the sgs1 mgt1 strain (AID 161);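 also: 0% = growth of cultures given vehicle only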; settings: S. cerevisiae sgs1 mgt1 strain, stronger effect = higher value
How it was run: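 Test agents were incubated with a DNA-repair-mutant yeast strain. Growth was then read and compared against vehicle-treated controls.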

[9] = NCI Yeast Anticancer Drug Screen. Data for the CLN2oe strain (AID 163);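 also: 0% = growth of vehicle-only control cultures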; settings: S. cerevisiae CLN2oe strain, stronger effect = higher value
How it was run: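 Here, growth inhibition in a cell-cycle-altered yeast strain after compound exposure was quantified against vehicle control growth.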

[10] = NCI Yeast Anticancer Drug Screen. Data for the cln2 rad14 strain (AID 165);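 also: 0% = growth equal to vehicle treated cultures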; settings: S. cerevisiae cln2 rad14 strain, stronger effect = higher value
How it was run: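 Growth of compound-exposed yeast (cln2 rad14 genotype) measured and expressed as inhibition relative to vehicle.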

[11] = NCI Yeast Anticancer Drug Screen. Data for the bub3 strain (AID 167); settings: S. cerevisiae bub3 mutant strain, stronger effect = higher value
How it was run: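 In this screen, a yeast mutant lacking normal mitotic checkpoint function is challenged with compound. Relative growth versus vehicle gives the inhibition value.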

[12] = at 5.0 µM (retest, dose inferred, filed as 0.5)
[13] = at 50.0 µM (retest, dose inferred, filed as 5.0)

Measured: growth inhibition

COc1ccc(C(=O)C(CN(C)C)CN(C)C)cc1
inactive: [1]; at 1.2 µM -14% | [1]; at 3.7 µM 30% | [1]; at 11.0 µM 30% | [1]; at 33.0 µM 29% | [1]; at 100.0 µM 48% | [2]; at 1.2 µM -5% | [2]; at 3.7 µM -1% | [2]; at 11.0 µM -4% | [2]; at 33.0 µM 3% | [2]; at 100.0 µM 40% | [3]; at 1.2 µM 10% | [3]; at 3.7 µM 19% | [3]; at 11.0 µM 9% | [3]; at 33.0 µM 13% | [3]; at 100.0 µM 17% | [4]; at 1.2 µM -26% | [4]; at 3.7 µM -12% | [4]; at 11.0 µM -8% | [4]; at 33.0 µM 11% | [5]; at 1.2 µM 7% | [5]; at 3.7 µM -1% | [5]; [12] 26% and 8% | [5]; at 11.0 µM -2% | [5]; at 33.0 µM 11% | [5]; [13] 52% and 35% | [5]; at 50.0 µM 35.8% and 45.3% | [5]; at 100.0 µM 51% | [6]; at 1.2 µM -20% | [6]; at 3.7 µM -9% | [6]; [12] 14% and 1% | [6]; at 11.0 µM -4% | [6]; at 33.0 µM 9% | [6]; [13] 63% and 41% | [6]; at 100.0 µM 68% | [7]; at 1.2 µM -13% | [7]; at 3.7 µM -8% | [7]; at 11.0 µM -2% | [7]; at 33.0 µM 19% | [7]; at 100.0 µM 24% | [8]; [12] 34% and 14% | [8]; [13] 59% and 35% | [8]; at 50.0 µM 32.8% and 61.8% | [9]; at 1.2 µM 15% | [9]; at 3.7 µM 12% | [9]; at 11.0 µM 6% | [9]; at 33.0 µM 33% | [9]; at 100.0 µM 46% | [10]; [12] 11% and 20% | [10]; [13] 31% and 36% | [10]; at 50.0 µM 21.6% and 30.7% | [11]; at 1.2 µM -18% | [11]; at 3.7 µM -5% | [11]; [12] 21% and 19% | [11]; at 11.0 µM -2% | [11]; at 33.0 µM 11% | [11]; [13] 51% and 33%
active: [4]; at 100.0 µM 77% | [6]; at 50.0 µM 74.2% and 75.8% | [11]; at 100.0 µM 74%
0.15% (inactive) and 75.1% (active): [11]; at 50.0 µM
